Assay results: patent US20150152398, “Endoribonuclease and Methods of Use Thereof” (The Regents of the University of California, published 2015)

Target: T1, TtCas6A (TTHA0078, Cas6) (Thermus thermophilus HB8)
T1 chain: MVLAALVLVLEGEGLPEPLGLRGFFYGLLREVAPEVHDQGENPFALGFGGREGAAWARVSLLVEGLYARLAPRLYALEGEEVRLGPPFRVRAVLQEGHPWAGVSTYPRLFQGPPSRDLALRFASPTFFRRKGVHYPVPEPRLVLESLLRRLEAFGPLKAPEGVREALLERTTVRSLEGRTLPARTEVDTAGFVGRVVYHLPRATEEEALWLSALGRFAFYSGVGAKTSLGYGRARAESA
Assay: EMSA; closing base pair; Kd in FIG. 24C only
Settings: chain copies: 2 stated (dimer in solution); hairpin; ssRNA; [20,25]
From the text: FIG. 22 illustrates that TtCas6A and TtCas6B both cleave repeats R1 and R3 and retain their cleaved products. (A) Sequences and predicted secondary structures of T. thermophilus CRISPR repeats. Sites of cleavage are indicated with blue arrows. TtCas6e (TTHB192) cleaves repeat R2, while TtCas6A (TTHA0078) and TtCas6B (TTHB231) both cleave repeats R1 and R3. (B) Cleavage product binding affinities of TtCas6A and TtCas6B enzymes. Maltose binding protein (MBP)-fused TtCas6A or TtCas6B were bound to in 5′-radiolabelled, vitro transcribed R1 and R3 RNAs. Bound and unbound fractions were resolved by electrophoresis on a native polyacrylamide gel and visualized by phosphorimaging. The data for these and all subsequent binding assays were fit with standard binding isotherms (solid line). […] RNA cleavage was monitored using denaturing polyacrylamide gel electrophoresis. […]
To test the importance of the stem sequence for substrate RNA recognition by TtCas6A, a series of EMSAs was performed using R1 repeat-derived RNAs that carried single base pair substitutions (C-G→A-U). […] This is consistent with the observation that the lower three C-G base pairs are specifically read out by Arg129. The binding defect observed upon mutation of the closing (uppermost) base pair could be due to loss of stability of the stem-loop structure, which is determined by the closing base-pair (Serra et al, 1993). […]

Sequence | binding signal
GUUGCAAGGGAUUGAGCCCAGUAAUGGGAU | ~5 fold lower affinity than wild-type RNA
